Measurements: PubChem BioAssay (NCI)
The panel holds about 83,000 compounds, 20% with a hit somewhere; the sample as a whole holds those more often.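 Single-concentration screen, 48 h exposure, 96-well plates. Endpoint: percent growth. Below 10 = active.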 Active and inactive are the calls of the source.

How the values were obtained:
Test in all cases: NCI-60 one-dose screen, 48 h (100 = growth as untreated, 0 = no growth, -100 = all killed)
NCI-H23 lung = conditions: 10 µM unless noted
NCI-H226 lung = conditions: 10 µM unless noted
HOP-62 NSCLC = conditions: 10 µM unless noted
NCI-H522 lung = conditions: 10 µM unless noted
COLO 205 colon = conditions: 10 µM
K-562 leukemia = conditions: 10 µM unless noted
SF-295 CNS = conditions: 10 µM unless noted
U251 CNS = conditions: 10 µM unless noted
EKVX NSCLC = conditions: 10 µM unless noted
SN12C renal = conditions: 10 µM unless noted
ACHN renal = conditions: 10 µM unless noted
CCRF-CEM leukemia = conditions: 10 µM unless noted
RPMI-8226 leukemia = conditions: 10 µM unless noted
NCI-H322M lung = conditions: 10 µM unless noted
MALME-3M melanoma = conditions: 10 µM unless noted
SK-MEL-2 melanoma = conditions: 10 µM unless noted
A498 renal = conditions: 10 µM unless noted
IGROV1 ovarian = conditions: 10 µM
HS 578T breast = conditions: 10 µM unless noted

Measured: growth

ClCCN(CCCl)C(c1ccccc1)c1ccc(Cl)cc1 (stereo unspecified)
inactive: NCI-H23 lung 77.3% | NCI-H226 lung 75.4% | HOP-62 NSCLC 108% | NCI-H522 lung 65% | COLO 205 colon 114% | K-562 leukemia 42.6% | SF-295 CNS 75.5% | U251 CNS 82.6% | EKVX NSCLC 102% | SN12C renal 41.1% | ACHN renal 28.9% | CCRF-CEM leukemia 15.3% | RPMI-8226 leukemia 42.1%

C/C1=C/C(=O)O[C@@H]2C[C@@H](CC[C@H](C)/C=C\C=C\CC1)O[C@@](OCCc1ccccc1)([C@@H]1CSC(=O)N1)C2
inactive: NCI-H23 lung 35.1% | NCI-H322M lung 27.8% | K-562 leukemia 36.3% | SF-295 CNS 17.7% | U251 CNS 16.4% | SK-MEL-2 melanoma 67.7% | SN12C renal 39.1% | RPMI-8226 leukemia 46.7%
active: HOP-62 NSCLC -15.8% | NCI-H522 lung 7.26% | COLO 205 colon 5.64% | MALME-3M melanoma -10.3% | EKVX NSCLC 1.32% | ACHN renal 7.46% | A498 renal -29.1% | IGROV1 ovarian -55.8% | HS 578T breast -2.84%

CC[C@]12C=CCN3CC[C@@]4(c5ccc(OC)cc5N(C)[C@H]4[C@@](O)(C(=O)OC)[C@@H]1OC(=O)CCCN1CCN(CCCC(=O)O[C@@H]4[C@]5(CC)C=CCN6CC[C@@]7(c8ccc(OC)cc8N(C)[C@H]7[C@@]4(O)C(=O)OC)[C@@H]65)CC1)[C@@H]32
active: NCI-H23 lung -80.6% | NCI-H322M lung -88.5% | HOP-62 NSCLC -82.5% | NCI-H522 lung -79.9% | COLO 205 colon -79% | K-562 leukemia -62% | MALME-3M melanoma -90.7% | SF-295 CNS -85.9% | U251 CNS -83.7% | SK-MEL-2 melanoma -75.7% | EKVX NSCLC -88.4% | SN12C renal -81.4% | ACHN renal -83.3% | A498 renal -58.2% | RPMI-8226 leukemia -55.2% | HS 578T breast -61.7%
